Shown is part of a subset that was picked to be rich in hits.
Giardia FBPA inh – Giardia lamblia aldolase inhibition | A8B2U2 | purified Giardia FBPA | Potency, µM (titrated, usually from 59.6 µM), inactives show top-dose activity, negative = inhibition, hits mostly inhibitors | 290,000 compounds, 0.71% hits | AID 2451; also: nearly all actives have a fitted effect of over 55% in size
Target sequence (A8B2U2 whole entry, looked up): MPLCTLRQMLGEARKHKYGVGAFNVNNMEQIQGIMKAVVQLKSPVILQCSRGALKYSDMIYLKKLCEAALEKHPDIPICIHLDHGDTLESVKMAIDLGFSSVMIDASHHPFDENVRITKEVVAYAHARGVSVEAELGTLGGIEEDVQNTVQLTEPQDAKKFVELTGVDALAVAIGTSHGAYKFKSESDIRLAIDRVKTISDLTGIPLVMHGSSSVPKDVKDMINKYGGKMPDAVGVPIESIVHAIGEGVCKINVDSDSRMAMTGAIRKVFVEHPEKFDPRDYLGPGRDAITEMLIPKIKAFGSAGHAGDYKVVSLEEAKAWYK
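Giardia FBPA (40 nM reagent) was preincubated 10 min at RT with compound (up to 57.5 uM final), then substrate plus GAPDH/TPI/NAD/arsenate coupling system with diaphorase/resazurin was added; resorufin fluorescence (525/598 nm) was read after 20 min.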
Cruzain inh Det – cruzain (T. cruzi) inhibition with detergent. P25779. purified cruzain, Z-FR-AMC fluorescence, 0.01% Triton. Potency, µM, for the others: max response, negative = inhibition, actives largely listed as inhibitors. 200,000 compounds, 0.43% hits;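 also: plate controls were neutral wells for no effect and buffer without enzyme for full effect; nearly all actives have a fitted effect of over 40% in size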
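Cysteine protease activity tested under reducing, mildly acidic conditions (100 mM sodium acetate pH 5.5, 5 mM DTT) plus 0.01% Triton X-100. Cruzain 1.5 nM; substrate Z-FR-AMC 2 uM; 15 min compound preincubation at room temperature.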
Cruzain inh noDet – blocks cruzain activity in detergent-free assay | Potency, µM, without a hit: max response, negative = inhibition, most hits filed as inhibitors | purified cruzain, Z-FR-AMC fluorescence, no detergent | 200,000 compounds, 2.3% hits | P25779;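 also: plate controls were enzyme without inhibitor for no effect and buffer without enzyme for full effect; nearly all actives have a fitted effect of over 40% in size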
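Detergent-free condition (0.00005% Triton X-100) in acetate buffer pH 5.5 with DTT. 1.5 nM enzyme and compound were pre-mixed 15 min, then 2 uM Z-FR-AMC substrate added; reaction progress from fluorescence change between first and third reads (60 s).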
The depositor's hits bear a star; ? = inconclusive; . = no result given; [ ] = dose if it differs, or a comment. Calls follow the shape of the dose curve; as a rule, active = well fitted curve in the direction sought with a large enough effect; inconclusive = small, poorly fitted or top-dose-only effect, or another doubt; inactive = no such curve, though single readings can be large; an effect the other way counts as inactive or inconclusive. Unless noted, % is scaled to controls: 0 for no effect and ±100 for the full control effect; potency is read from the fitted curve at half-maximal effect.

SMILES | Giardia FBPA inh | Cruzain inh Det | Cruzain inh noDet
COc1ccc(C(=O)Nc2cc(C(C)C)c(O)c(S(=O)(=O)c3ccc(Cl)cc3)c2C)cc1 | . | -2% | ?
COc1ccc(CC(=O)Nc2nc(-c3cccc([N+](=O)[O-])c3)cs2)cc1 | 4% | 1% | 20µM*
Cc1ccc(OCCn2cncn2)c([N+](=O)[O-])c1 | 4% | . | .
Cc1ccc(Cn2c(CNS(=O)(=O)c3ccc(Cl)s3)nc3cccnc32)cc1 | . | 1% | 5%
O=C(N[C@@H](Cc1ccccc1)C(=O)OCC(=O)N1CCOCC1)c1cccs1 | 2% | . | .
C/C(=N\Nc1nnc(-c2ccccc2)c(-c2ccccc2)n1)c1cccc([N+](=O)[O-])c1 | -8% | -6% | ?
Cc1ccc2occ(CC(=O)Nc3ccc(Cl)c(C(F)(F)F)c3)c2c1 | . | -7% | -1%
CC1CN(c2c(F)c(N)c3c(=O)c(C(=O)O)cn(C4CC4)c3c2F)CC(C)N1 (stereo not given) | -1% | -1% | -1%
CCN1CCN(c2nc(C)nc3c2sc(=S)n3C)CC1 | 18µM* | -9% | -19%
O=c1cc(CN2CCc3ccccc32)c2ccc(O)cc2o1 | 4% | . | .
O=C(Nc1ccc(CN2CCOCC2)cc1)c1ccc(-c2cc(Cl)ccc2Cl)o1 | -4% | -19% | 25µM*
CCOc1ccc(N2C(=O)C3C(c4ccccc4)=NN(c4ccccc4)C3C2=O)cc1 (stereo not given) | -8% | -20% | 20µM*
CC(C)C[C@H](NC(=O)CNC(=O)[C@H](CCC(N)=O)NC(=O)[C@H](CC(C)C)NC(=O)[C@H](CC(C)C)NC(=O)[C@H](CCCNC(=N)N)NC(=O)[C@H](CCC(N)=O)NC(=O)[C@H](CC(C)C)NC(=O)[C@H](CCCNC(=N)N)NC(=O)[C@H](C)NC(=O)CNC(=O)[C@H](CCC(=O)O)NC(=O)[C@H](CCCNC(=N)N)NC(=O)[C@H](CC(C)C)NC(=O)[C@H](CCCNC(=N)N)NC(=O)[C@H](CO)NC(=O)[C@H](CC(C)C)NC(=O)[C@H](CCC(=O)O)NC(=O)[C@H](CO)NC(=O)[C@@H](NC(=O)[C@H](Cc1ccccc1)NC(=O)[C@@H](NC(=O)CNC(=O)[C@H](CC(=O)O)NC(=O)[C@H](CO)NC(=O)[C@@H](N)Cc1cnc[nH]1)[C@@H](C)O)[C@@H](C)O)C(=O)N[C@H](C(N)=O)C(C)C | 8% | . | .
CCOc1ccc(-c2nnc(SCC(=O)NCc3ccccc3)nc2-c2ccc(OCC)c(OC)c2)cc1OC | . | 0% | 1%
CC(OC(=O)CNC(=O)c1ccccc1F)C(=O)Nc1nc(-c2ccccc2)cs1 (stereo not given) | -4% | 7.9µM* | 7.9µM*
O=C(CCN1C(=O)/C(=C\C=C\c2ccccc2)SC1=S)Nc1cccc(C(=O)O)c1 | -2% | . | .
C/C(=N/NS(=O)(=O)c1ccc(Cl)cc1)c1cccc(NC(=O)c2ccc(Cl)cc2Cl)c1 | 3% | 1% | 25µM*
CCOc1ccc(-c2nnc(SCC(=O)NCc3ccc(Cl)cc3)o2)cc1 | . | 25µM* | 20µM*
O=C(O)CCS(=O)(=O)c1cccc2cccnc12 | 3% | -1% | -1%
O=C1/C(=C\c2ccccc2)CCc2c1[nH]c1ccccc21 | -12% | -1% | ?
CC1=CSC2=NC(=O)/C(=C\c3cccn3-c3ccc([N+](=O)[O-])cc3)C(=N)N12 | -13% | -3% | ?
Cc1nc(NCc2ccccc2)c2nc(-c3ccccc3)n(CCN(C)C)c2n1 | 6% | -3% | -2%
COc1ccccc1NC(=O)C1=C(C)Nc2nc(SCc3cc(C)ccc3C)nn2C1c1ccccc1 (stereo not given) | . | -1% | 4%
CCN(C(=O)CSc1nc2cc(C(=O)OC)ccc2c(=O)n1Cc1ccco1)c1cccc(C)c1 | 0% | -1% | 1%
O=C(/C=C\NCC(=O)c1ccccc1)c1ccc2ccccc2c1 | -13% | -26% | 32µM*
SMILES | Giardia FBPA inh | Cruzain inh Det | Cruzain inh noDet
O=C1NC(=S)/C(=C\c2ccc(-c3ccccc3Cl)o2)S1 | -3% | -25% | -24%
COc1ccccc1-n1c(SCC(=O)Nc2nnc(C)s2)nc2c(c1=O)SCC2 | -1% | 22µM* | -5%
COc1ccccc1[C@H]1C(c2ccc(F)cc2)=NN(c2ccccc2)[C@@H]1CO | -15%[89.2 µM] | -1% | 32µM*
Cc1ccc(C)c(N2CCN(S(=O)(=O)c3ccc4[nH]c(=O)c(=O)[nH]c4c3)CC2)c1 | 14% | -2% | 19%
Cc1ccc(S(=O)(=O)NC2c3cccc4cccc(c34)C2Sc2nc(C)cc(C)n2)cc1 (stereo not given) | -1% | -3% | 25µM*
COC(=O)c1c(NC(=O)Cc2coc3cc(C)ccc23)sc2c1CCCC2 | . | -4% | -25%
O=C(Nc1ccccc1)Nc1nnc(CSCc2ccccc2Cl)s1 | 1% | -3% | ?
CCCc1nc2ccccc2n1CCOc1ccccc1 | 3% | -6% | 0%
Nc1nnnn1/N=C/c1ccccc1OCc1ccc(Cl)cc1Cl | 0% | 14µM* | 16µM*
Cc1cccn2c(=O)c3cc(C#N)c(=NC(=O)c4ccco4)n(Cc4ccco4)c3nc12 | -3% | . | .
Cc1cc(NC(=O)CSc2nc3c([nH]c4ccccc43)c(=O)n2-c2ccccc2F)no1 | . | -4% | -18%
CCc1cccc(C)c1NC(=O)COC(=O)c1c2c(nc3ccccc13)/C(=C\c1cccs1)CCC2 | 2% | 0% | 7.9µM*
CC(=O)OC[C@@H]1O[C@H](CCO/N=C(\C)CCN2CCc3nc(-c4ccccc4)c(-c4ccccc4)cc3C2)C=C[C@@H]1OC(C)=O | -1%[12.9 µM] | . | .
O=C1CSC(=S)N1/N=C/c1ccc(O)c(O)c1O | 7.9µM* | . | .
COc1ccc(Nc2c3c(nc4ccc(NC(=O)/C=C/c5cccc(OC)c5OC)cc24)CCCC3)cc1OC | . | ? | -4%
O=C1CN(C(=O)COc2ccc(Cl)cc2Cl)C(c2ccccc2)c2cc(F)ccc2N1 (stereo not given) | . | -6% | -23%

Screening data from PubChem BioAssay.
